Source: PubChem BioAssay (Tox21)
Where “and” joins values, the source holds several entries; their conditions need not be identical. Equal values may be shown once. Results filed as inconclusive are left out. Where a call stands in place of a potency, no number is given. Unmarked numbers belong to inactive results. Calls of active or inactive are those of the source. The call rests on the fitted dose curve; in most records, active means well fitted cell-killing curve with a large enough effect in the repeat runs; inconclusive means weak or mixed curves, or effect the other way; inactive means flat fitted curve, though single readings scatter. Residues, ends and D or L forms follow the SMILES beside them.
Potency means the concentration at half of the fitted maximal effect.

Assay: qHTS assay to identify small molecule that activate the aryl hydrocarbon receptor (AhR) signaling pathway - cell viability counter screen (AID 743086); further: nearly all actives have a fitted effect of over 45% in size;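 on viability change, negative = cytotoxic: HepG2 liver cells carrying the AhR DRE luciferase reporter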
Details: HepG2-AhR-luc viability, CellTiter-Fluor, 24 h; series mostly up to 70.3 µM; viability change, negative = cytotoxic: at the top concentration
Source text: U.S. Tox21 Program National Center for Advancing Translational Sciences [NCATS] NIH Chemical Genomics Center [NCGC] U.S. Environmental Protection Agency [EPA] National Institutes of Environmental Health Sciences [NIEHS] National Toxicology Program [NTP] U.S. Food and Drug Administration [FDA] Tox21 Assay overview: The Aryl hydrocarbon Receptor (AhR), a member of the family of basic helix-loop-helix transcription factors, is crucial to adaptive responses to environmental changes. AhR mediates cellular responses to environmental pollutants such as aromatic hydrocarbons through induction of phase I and II enzymes but also interacts with other nuclear receptor signaling pathways A cell based HepG2-AhR-luc assay (HG2L7.5c1 cell line, developed by Dr. Michael S. Denison, University of California at Davis) was used to assess the activation of AhR. HepG2 (human hepatocellular carcinoma) cells were stably transfected with an Ah receptor-responsive firefly luciferase reporter gene plasmid containing 20 dioxin responsive elements and luciferase reporter gene. Increased luciferase activity can be used to identify the compounds that induce AhR activation. The cytotoxicity of the compounds screened against the HepG2-AhR-luc cell line was tested in parallel by measuring the cell viability using CellTiter-Fluor assay in the same wells.
Tox21 Assay Protocol Summary: 4000 cells in 5 uL/well were dispensed into white wall/solid bottom 1536-well plates using a Multidrop Combi (Thermo Fisher Scientific Inc., Waltham, MA) dispenser. After the assay plates were incubated at 37C for 5 h, 23 nL of compound or DMSO vehicle was transferred to the assay plates by a pintool station (Kalypsys, San Diego, CA). The plates were incubated at 37C for 24 hr. For cell viability measurement, 1 ul/well of CellTiter-Fluor reagent (Promega, Madison, WI) was added into the assay plates using a Flying Reagent Dispenser (FRD) (Aurora Discovery, CA),and then the assay plates were incubated at 37C for 30 min. The fluorescence intensity in the plates was measured using a ViewLux plate reader (PerkinElmer, Shelton, CT), followed by the addition of 4 uL of ONE-Glo Luciferase Assay reagent (Promega) using an FRD (Aurora Discovery). After the assay plates were incubated at room temperature for 30 min, luminescence intensity was measured using a ViewLux plate reader (Perkin Elmer).
In the case of `CCCC(O)C(CC)CO` (stereo not given), the Potency was “inactive”.
In the case of `CCC1(c2ccccc2)C(=O)NCNC1=O`, the Potency was “inactive”.
With `Nc1ccn([C@H]2CC[C@@H](CO)O2)c(=O)n1` the Potency was “inactive”.
In the case of `Nc1ccc(C(=O)O)cc1`, the Potency was “inactive”.
For `Cc1noc(NS(=O)(=O)c2ccc(N)cc2)c1C`, the Potency was “inactive”.
For `O=C1NC(=O)c2ccccc21`, the Potency was “inactive”.
For `CNC[C@H](O)c1cccc(O)c1`, the Potency was “inactive”.
With `O=C(C1CCCCC1)N1CC(=O)N2CCc3ccccc3C2C1` (stereo not given) the Potency was “inactive”.
In the case of `Cc1cc(=O)[nH]c(=S)[nH]1`, the Potency was “inactive”.
With `CC(C)[C@@H]1CC[C@@H](C)C[C@H]1O` the Potency was “inactive”.
For `CCCN(CCC)S(=O)(=O)c1ccc(C(=O)O)cc1`, the Potency was “inactive”.
With `CCCCCCCCCCCCCCCC(=O)O` the Potency was “inactive”.
In the case of `O=C(c1ccccc1)C(O)c1ccccc1` (stereo not given), the Potency was “inactive”.
In the case of `O=NO`, the Potency was “inactive”.
With `O=c1cc[nH]c(=S)[nH]1` the Potency was “inactive”.
In the case of `O=C(O)c1[nH]n(-c2ccc(S(=O)(=O)O)cc2)c(=O)c1N=Nc1ccc(S(=O)(=O)O)cc1`, the Potency was 30.7 µM (active) and 22.7 µM (active).
For `C1N2CN3CN1CN(C2)C3`, the Potency was “inactive”.
For `NC(N)=NC(=O)c1nc(Cl)c(N)nc1N`, the Potency was “inactive”.
In the case of `CCCC(CCC)C(=O)O`, the Potency was “inactive”.
In the case of `O=C(O)C(=O)O`, the Potency was “inactive”.
In the case of `Oc1ccc(/C=C/c2cc(O)cc(O)c2)cc1`, the Potency was “inactive”.
With `NC(=O)c1ccccc1O` the Potency was “inactive”.
In the case of `Cc1ccccc1C(OCCN(C)C)c1ccccc1` (stereo not given), the Potency was “inactive”.
In the case of `CCCCC1C(=O)N(c2ccccc2)N(c2ccccc2)C1=O`, the Potency was “inactive”.
In the case of `CC1(C)[C@@H]2CC[C@@]1(C)C(=O)C2`, the Potency was “inactive”.
In the case of `COC(=O)[C@H](Cc1ccccc1)NC(=O)[C@@H](N)CC(=O)O` (H-Asp-Phe-OMe), the Potency was “inactive”.
For `Cc1ccc(C)c(OCCCC(C)(C)C(=O)O)c1`, the Potency was “inactive”.
For `Cc1cc(=O)n(-c2ccccc2)n1C`, the Potency was “inactive”.
In the case of `CC(O)CN(CCN(CC(C)O)CC(C)O)CC(C)O` (stereo not given), the Potency was “inactive”.
In the case of `O=S(=O)(O)NC1CCCCC1`, the Potency was “inactive”.
For `CC(O)C(=O)O` (stereo not given), the Potency was “inactive”.
In the case of `Nc1ccc(S(=O)(=O)c2ccc(N)cc2)cc1`, the Potency was “inactive”.
For `O=S(=O)(O)c1ccc2cc(O)ccc2c1`, the Potency was “inactive”.
In the case of `Cn1cc[nH]c1=S`, the Potency was “inactive”.
In the case of `CC(O)CO` (stereo not given), the Potency was “inactive”.
In the case of `COc1ccc2[nH]cc(CCNC(C)=O)c2c1`, the Potency was “inactive”.
For `NC(N)=O`, the Potency was “inactive”.
For `O=C(O)CS`, the Potency was “inactive”.
In the case of `CC(C)(Oc1ccc(C2CC2(Cl)Cl)cc1)C(=O)O` (stereo not given), the Potency was “inactive”.
With `N=C(N)c1ccc(OCCCCCOc2ccc(C(=N)N)cc2)cc1` the “viability change, negative = cytotoxic” value was -24.9%.
